# Measurements reported in PMC9574860, “Chemical Toolkit for PARK7: Potent, Selective, and High-Throughput” (Journal of Medicinal Chemistry, 2022).
# Screen size: about 7,900 compounds; about 400 (5.1%) showed an effect of 50% or more. The full list was thinned out, with strong results kept by preference.
# Molecular target: Parkinson's disease protein 7 (PARK7/DJ1) (human, UniProt Q99497)
# Test: primary screen, percent inhibition; read as competition with a fluorescent probe by fluorescence polarization; higher = more effect of the substance
# Details: 100 µM
# Summary of the method: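 Covalent fragments at 100 μM final were incubated 2 h with 0.2 μM PARK7, then 20 nM probe JYQ-107 added for a further 2 h. Fluorescence polarization read at 480/520 nm; relative FP loss versus reference controls gave remaining enzyme activity.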
# Sequence of Parkinson's disease protein 7 (PARK7/DJ1) (Q99497 whole entry, looked up): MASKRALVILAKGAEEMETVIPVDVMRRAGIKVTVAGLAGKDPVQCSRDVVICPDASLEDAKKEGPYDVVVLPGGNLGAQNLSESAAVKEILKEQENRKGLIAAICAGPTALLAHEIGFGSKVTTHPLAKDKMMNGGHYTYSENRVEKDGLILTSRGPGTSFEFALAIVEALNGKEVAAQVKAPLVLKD
row,Structure (SMILES),Inhibition % [%]
1,COc1ccc(C(=O)CCl)cc1,3.52
2,Cc1cc(C(=O)Cn2cnc(C#N)n2)c(C)[nH]1,7.96
3,CCOc1ccc(C(=O)CCl)cc1,84.9
4,Cn1ncc(C(=O)CCl)n1,95.3
5,CC1=NOC(=O)C1CCC(=O)O (stereo not shown),8.64
6,Cn1c(SC2CCOC2=O)nc2ccccc21 (stereo not shown),12
7,C=CC(=O)NC1CCCN(c2ccc(F)cc2C)C1 (stereo not shown),6.65
8,N#Cc1ncn(CCCOc2ccc(Cl)cc2)n1,9.73
9,CNC1CCCN(C(=O)C=Cc2cncc(F)c2)C1 (stereo not shown),29.3
10,CN(C)CCOc1ccccc1B1OC(C)(C)C(C)(C)O1,6.97
11,C=CC(=O)N1CCCN(C(=O)c2cccc(F)c2)CC1,2.43
12,C=CC(=O)N1CCC(c2ccnn2C)CC1,4.28
13,O=C(O)c1nccnc1S,83.1
14,O=C(C=CC1=CCCC1)N1CCCC(N2CCNC2=O)C1 (stereo not shown),28
15,O=C(CCl)N1c2ccccc2CCc2ccccc21,61
16,O=C(CCl)N(C1CCCC1)C1CC1,51.2
17,Cc1noc(C)c1Cn1c(-c2ccccn2)noc1=O,0.962
18,Cc1cnc(S(=O)(=O)F)nc1,33.7
19,CCS(=O)(=O)N1CCc2cc(C(=O)CCl)ccc21,11.9
20,C=CC(=O)NCC1(C)CC(F)(F)C1,5.99
21,O=C(CCl)Nc1ccccc1N1CCCC1=O,-0.367
22,CN(CCOc1ccccc1F)C(=O)CCl,94.1
23,O=S(=O)(F)c1ccc(F)cc1,2.62
24,Cc1ccoc1C=C(C#N)C(=O)NCCc1ccccc1,0.974
25,N#Cc1nc(N2CCOCC2)ccc1Cl,8.71
26,Cn1cccc1C(=O)CCl,8.03

row,Structure (SMILES),Inhibition % [%]
1,O=S(=O)(F)c1ccc(S(=O)(=O)Nc2ccnnc2)cc1,8.23
2,Cn1c(=O)ccn(CC(=O)Nc2cccc(S(=O)(=O)F)c2)c1=O,99.6
3,O=C(c1cccs1)N1CCC(CS(=O)(=O)F)C1 (stereo not shown),97.1
4,N#CSCc1nc2ccccc2[nH]1,24.5
5,C=CC(=O)NC1CCCc2c1cnn2CC (stereo not shown),8.99
6,C=CC(=O)Nc1ccc(OC)c(F)c1,4.48
7,Cc1cc2ncn(CC3CO3)c2cc1C (stereo not shown),20.8
8,CN(CCc1ccccc1)c1nccnc1C#N,3.72
9,Cc1nn(C)c(Cl)c1C=CC(=O)N1CCNC(C)C1.Cl (stereo not shown),11
10,COc1ccccc1CN(C)C(=O)CCl,98.6
11,Cc1ccc(CN(C)C(=O)Cn2cnc(C#N)n2)c(C)c1,3.86
12,CS(=O)(=O)OCC1CCCNC1=O (stereo not shown),7.7
13,N#CCCN(C(=O)CCl)c1cccc(Cl)c1,29.3
14,COc1ccc(NS(=O)(=O)c2ccc(S(=O)(=O)F)cc2)cn1,100
15,C=CC(=O)NC1C2CCOC2C12CCC2 (stereo not shown),8.04
16,Cc1cc(NC(=O)CCl)ccc1Br,32.6
17,O=C1OCCC1N1C(=O)c2ccccc2S1(=O)=O (stereo not shown),6.02
18,CN(Cc1ccco1)C(=O)CCl,53
19,N#CC(=Cc1ccccc1OCC(F)(F)F)C(N)=O,22.7
20,CN1C(=O)CCc2cc(C(=O)CCl)ccc21,19.5
21,Nc1cncc(S(=O)(=O)F)c1,95.6
22,CN(Cc1cccc(Cl)c1)C(=O)CCl,49.6
23,O=C(CCl)Nc1ccc(OC(F)(F)F)cc1,86
24,COc1cc(F)ccc1N1CCN(C2CCOC2=O)CC1 (stereo not shown),7.6
25,Cc1ccn(S(=O)(=O)c2ccc(F)c(C)c2)n1,6.8
26,Cc1n[nH]c(S)nc1=O,2.15

row,Structure (SMILES),Inhibition % [%]
1,CC(=O)Nc1ccc(OC(=O)N(C)C)cc1,10.8
2,O=C(CCCl)Nc1ccc2c(c1)CCC2,4.93
3,O=C(CCl)NCCc1cccs1,31.1
4,Cl.O=C(CCl)NCC(c1ccccc1Cl)N1CCCC1 (stereo not shown),3.25
5,CN1CCN(c2cccc(C#N)n2)CC1,5.08
6,CC1(NC(=O)CCl)CCS(=O)(=O)C1 (stereo not shown),2.17
7,CC(=O)c1ccc(F)c(B2OC(C)(C)C(C)(C)O2)c1,5.97
8,CC(C)(C)C(=O)NNS(=O)(=O)c1ccc(S(=O)(=O)F)cc1,6.55
9,C=CC(=O)Nc1cnc2c(C)cccn12,8.53
10,COC(F)(F)C(F)(F)c1ccc(B2OC(C)(C)C(C)(C)O2)cc1,6.09
11,COc1ccc(C(C)(C)C)cc1NC(=O)CCl,10.8
12,O=C(CCl)N(C1CCCCC1)C1CCS(=O)(=O)C1 (stereo not shown),1.27
13,C=CC(=O)NC1(C)CCC(C)CC1 (stereo not shown),29.1
14,O=S(=O)(F)c1ccc(S(=O)(=O)Nc2cccc(F)n2)cc1,54.7
15,Cc1ccc(NS(=O)(=O)CCCS(=O)(=O)F)nc1,80.1
16,CSC1(CNc2cccc(C#N)n2)CCC1,11.9
17,N#CN(CCn1cncn1)c1ccccc1,6.47
18,N#CC(=Cc1ccc(-c2nc3ccccc3s2)o1)C(=O)O,3.06
19,C=CC(=O)NC1CCc2nnc(CC)n2C1 (stereo not shown),7.66
20,CN(CCC1CCOCC1)c1nc2ccccn2c1C#N,5.08
21,Nc1cccnc1S,101
22,C=CC(=O)N(C)CC(=O)N1CCOCC1,16.7
23,O=C1OCCC1N1CCN(c2nccs2)CC1 (stereo not shown),2.57
24,O=C(O)Cc1ccc(S(=O)(=O)F)cc1,89.7
25,O=C(O)c1ccc2c(=O)[nH]c(S)nc2c1,11.3
26,O=S(=O)(F)c1ccc(Cn2cnc(Br)n2)cc1,12.6

row,Structure (SMILES),Inhibition % [%]
1,C=CC(=O)N(Cc1cccc(C)n1)Cc1cccc(C)n1.O=C(O)C(F)(F)F,8
2,Cc1nc(C(C)C)oc1Cn1ccnc1C#N,8.62
3,O=C(CCl)Nc1cccc(Cl)c1,34.6
4,C=CC(=O)NC1CCN(C2CCOC2)CC1 (stereo not shown),22
5,N#Cc1nccn1Cc1cccc(F)c1F,4.63
6,Cc1ccc(CN(C)C(=O)CCl)o1,40.8
7,N#Cc1cc(N2CC(O)CC2c2cccc(F)c2)ccn1 (stereo not shown),12.9
8,CCc1nccn1S(=O)(=O)c1cc(C)c(OC)cc1C,7.23
9,C=CC(=O)N1CCOCC1CC (stereo not shown),7.47
10,Cc1nc(C2CC2)nc(S)c1C(=O)O,51.1
11,N#CC1COCCN1C(=O)c1cccc(S(=O)(=O)F)c1 (stereo not shown),93.6
12,COc1ccc(CS(=O)(=O)F)cc1[N+](=O)[O-],18.4
13,C=CC(=O)N1CCOc2c(F)ccc(F)c21,9
14,C=CC(=O)N1CCCC(c2nn(C)cc2C(=O)O)C1 (stereo not shown),0.724
15,COC(=O)Cc1csc(NC(=O)CCl)n1,20.2
16,CCC(NC(=O)CCl)c1ccc(Br)cc1 (stereo not shown),5.16
17,CN1CCC(n2cc(-c3ccc(S(=O)(=O)F)cc3)nn2)C1=O (stereo not shown),9.08
18,N#Cc1nc(-c2ccc(Cl)cc2Cl)oc1N,-2.51
19,Cc1cc(C(=O)CCl)c(C)n1Cc1ccco1,54.9
20,O=C(CCl)NCC1Cc2ccccc2O1 (stereo not shown),26.5
21,O=C(N1CCc2[nH]c3ccc(F)cc3c2C1)n1ccnc1,36.3
22,NC(=O)c1ccsc1NC(=O)CCl,84.7
23,O=C1OC[C@@H]2CN(Cc3ccccc3)C[C@H]12 (racemic),6.21
24,N#Cc1[nH]ccc2nccc1-2,18.7
25,Cc1c(C#N)c(NC(=O)CCl)n(C2CCCCC2)c1C,15.6
26,CC(c1ccsc1)N1CCN(c2ccc(C#N)nc2)CC1 (stereo not shown),7.22

row,Structure (SMILES),Inhibition % [%]
1,O=[N+]([O-])c1cccc(S(=O)(=O)F)c1,99.2
2,C=CC(=O)NCCc1cncnc1,10.1
3,Cc1ccc(C=CS(=O)(=O)NCC(=O)O)cc1,81.7
4,O=S(=O)(F)Cc1ccccc1Cl,7.95
5,C=CC(=O)Nc1ccc2c(cnn2C(F)F)c1,6.45
6,N#CC(=Cc1cccs1)C(N)=O,10.8
7,CC1=C(C)CN(c2nccnc2C#N)CC1,26
8,C=CC(=O)N[C@H]1C[C@H](c2ccccc2F)C1,10.2
9,C=CC(=O)N1CCC(Cc2ccncc2)C1 (stereo not shown),6.08
10,N#Cc1cc(C(=O)NCC2CCc3nccn3C2)c[nH]1 (stereo not shown),16.5
11,CN1C(=O)Cc2cc(C(=O)CCl)ccc21,83.4
12,N#Cc1ccnc(S)c1,67
13,C=CC(=O)NCCc1cscn1,5.76
14,CCN(Cc1ccc2c(c1)OCO2)C(=O)CCl,9.14
15,OB(O)C1CCN(Cc2cc3c(cn2)OCCO3)C1 (stereo not shown),21.4
16,CC1(C)OB(c2cccc3occc23)OC1(C)C,10.2
17,C=CC(=O)N(C)C1CCN(c2ncnc3ccccc23)CC1,16.8
18,CC1CCN(C(=O)CCl)c2ccccc2S1 (stereo not shown),6.09
19,CNC(=O)Nc1ccc(S(=O)(=O)F)cc1,22.2
20,O=C(CCl)c1ccoc1,76.6
21,O=C(CCl)N1CCN(c2ncccn2)CC1,91.6
22,C=CC(=O)N1CCOCC1CC(F)F (stereo not shown),17
23,O=C(CCl)N(C1CCCCC1)C1CCCCC1,4.3
